Bioassay records (PubChem)
Mcl1 Noxa PPI = Mcl-1/Noxa binding inhibitors, primary screen, biochemical, TR-FRET, 1536-well | inhibition, % at 21.7 µM | TR-FRET Mcl-1/Noxa peptide binding, 2 h | Induced myeloid leukemia cell differentiation protein Mcl-1 (Homo sapiens), Q07820 | 1.5% of 220,000 active;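 active = compounds that cut the protein-peptide binding signal by more than 50% relative to plate controls in a single-dose test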;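 note: His-tagged Mcl-1 with rhodamine Noxa BH3 peptide and terbium anti-His antibody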
p47phox inh = p47phox/p22phox peptide binding inhibitors, primary screen, biochemical, uHTS, NADPH oxidase regulatory subunit | Neutrophil cytosol factor 1 (Homo sapiens), P14598 | fluorescence polarization, 2 h | inhibition, % at 24.7 µM | 0.53% of 220,000 active | AID 1274, 2008
14-3-3 Bad inh = inhibitors of 14-3-3 zeta/Bad binding, primary screen, biochemical, TR-FRET, bovine 14-3-3 zeta; 14-3-3 protein zeta/delta (Bos taurus), P63103; TR-FRET 14-3-3zeta/Dy647-pBad peptide displacement, 1 h; inhibition, % at 21.7 µM; 0.71% of 220,000 active;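 active = inhibition above about 70%, limit read from the data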
Bim-Mcl-1 = inhibitors of Bim peptide binding to Mcl-1, primary screen, biochemical, bead-based flow cytometry, multiplex; Induced myeloid leukemia cell differentiation protein Mcl-1 (Homo sapiens), Q07820; Bim peptide-Mcl-1 binding; inhibition, % at 10 µM; 0.1% of 190,000 active; AID 1009, 2008; in the data active = inhibition above about 40%
eIF4E-4G inh = eIF4E–eIF4G protein interaction inhibitors, primary screen, biochemical, uHTS, TR-FRET, eIF4GI fragment | AID 782, 2007 | inhibition, % at 21.7 µM | Eukaryotic translation initiation factor 4E (Mus musculus) + Eukaryotic translation … | 0.37% of 220,000 active | TR-FRET eIF4E-eIF4GI(517-606) binding, 2 h
Mcl1 Bid PPI = Mcl-1/Bid binding inhibitors, primary screen, biochemical, TR-FRET, 1536-well | 0.97% of 220,000 active | TR-FRET Mcl-1/Bid-Dy647 peptide binding | inhibition, % at 21.7 µM;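 active = compounds that cut the binding signal by more than half at the single screening dose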;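 note: His-tagged Mcl-1 with europium anti-His antibody binding Bid BH3 peptide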
Large screens that a line does not name were inactive; [ ] = remark or other dose. This is a sample that favours compounds with a hit; in the whole collection about 3.4% have one here.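 Rule for the calls, unless noted: active = inhibition above about 30% (limit read from the data); inactive = the rest.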

NS(=O)(=O)c1ccc(C(=O)Nc2ccc(-c3nc4cccnc4s3)cc2)cc1	Mcl1 Bid PPI 52 (no result: Bim-Mcl-1)
CCNc1ccc(Br)cc(C(=O)/C=C/c2c(Cl)cccc2Cl)c1=O	Mcl1 Noxa PPI 102.3, 14-3-3 Bad inh 83.5[fluorescence artefact?]
N=c1n(CC(=O)c2cccs2)c2ccccc2n1Cc1ccccc1	none (no result: Bim-Mcl-1)
CC(CN1CCN(C)CC1)OC(=O)c1cccc(Cl)c1 (stereo not given)	none (no result: Bim-Mcl-1)
COc1ccc(C(=O)CSc2nnc(-c3ccco3)n2C)cc1	none
N=c1c(C(=O)NCc2ccc3c(c2)OCO3)cc2c(=O)n3ccccc3nc2n1Cc1cccnc1	Mcl1 Noxa PPI 74
Cc1ccc(NC(=O)CSc2nnc(-c3ccco3)c(-c3ccco3)n2)cc1	Mcl1 Noxa PPI 90
C=CCNC(=O)COc1cc(C)ccc1C	eIF4E-4G inh 39.6
COc1cc(C(=O)NCC(=O)N/N=C/c2ccccn2)cc(OC)c1OC	Mcl1 Bid PPI 63
O=C(O)c1ccc2nc(-c3ccco3)c(-c3ccco3)nc2c1	Mcl1 Noxa PPI 80
Cc1nc2cc(NC(=O)Nc3ccc(Br)cc3)ccc2o1	none
Cc1cc(C)nc(N(C#N)S(=O)(=O)c2ccccc2Cl)n1	Mcl1 Bid PPI 89
COc1ccc(CN2CCN(C(=O)c3ccco3)CC2)cc1OC	none
CCOC(=O)c1c(C)[nH]c(C(=O)COC(=O)c2ccc(O)cc2O)c1C	none (no result: Bim-Mcl-1)
O=S(=O)(c1ccc2nc(-c3ccco3)c(-c3ccco3)nc2c1)N1CCOCC1	Mcl1 Noxa PPI 89.5
Cc1cccn2c(=O)c(/C=N/O)c(Nc3ccccc3F)nc12	14-3-3 Bad inh 87, Mcl1 Bid PPI 54 (no result: Bim-Mcl-1)
O=C1NC(=Nc2ccc3ccccc3c2)S/C1=C/c1ccco1	Mcl1 Noxa PPI 64
O=C(OCC(=O)N1CCc2ccccc2C1)c1cccnc1Cl	none
CCc1cc(=O)oc2cc(C)c(CN3CCCC(C)C3)c(O)c12 (stereo not given)	Mcl1 Noxa PPI 52, Mcl1 Bid PPI 93
COc1ccccc1NC(=O)Cn1nnc(-c2ccccc2NC(=O)c2ccco2)n1	none
O=P(COCCCCCOCP(=O)(c1ccccc1)c1ccccc1)(c1ccccc1)c1ccccc1	none
CC(/C=N/NC(=O)c1cnccn1)=C\c1ccco1	none (no result: Bim-Mcl-1)
O=[N+]([O-])c1cccc(S(=O)(=O)Nc2nc3ccccc3nc2Nc2cccc(S(=O)(=O)N3CCCCC3)c2)c1	Mcl1 Noxa PPI 73.4, Mcl1 Bid PPI 98.8
CCN(CC)C1=NS(=O)(=O)c2cc([N+](=O)[O-])ccc21	p47phox inh 56.4
OCCC1CN(Cc2cccn2-c2cccnc2)CCN1C1CCCCC1 (stereo not given)	none
CN(C)/C=C\C(=C/C(=O)C(F)(F)F)Nc1ccccc1Oc1ccccc1	Mcl1 Noxa PPI 67
Cc1ccc(-c2nnc(Oc3ccc(NC(=O)c4ccccc4)cc3)c3ccccc23)cc1	p47phox inh 42.5
CS(=O)(=O)c1ncc(CO)n1Cc1ccccc1	none
COc1cc(C(F)(F)F)c(C(=O)NCc2cccc(Cl)c2)cn1	none (no result: Bim-Mcl-1)
COCCNC(=S)N(C)C1(c2ccccc2Cl)CCCCC1=O (stereo not given)	none
C/C(=N\NC(=O)c1c(Br)cnn1C)c1ccc(NC(=O)c2ccc(F)cc2)cc1	none
O=C(C(c1ccccc1)c1ccccc1)N1CCN(Cc2ccccn2)CC1	14-3-3 Bad inh 71
C/C(=N/O)c1ccc2c(c1)OCCOCCOc1cc(/C(C)=N/O)ccc1OCCOCCO2	Mcl1 Noxa PPI 59
O=C(COc1ccc(Br)cc1Br)NC(=S)Nc1cccc(CO)c1	none
O=C(CSc1nc2ccccc2c(=O)n1-c1ccccc1)N/N=C/C=C/c1ccccc1[N+](=O)[O-]	none
O=C(N/N=C1/C(=O)c2cccc3cccc1c23)c1ccc(Cl)cc1	p47phox inh 48, 14-3-3 Bad inh 85[fluorescence artefact?], Mcl1 Bid PPI 88
COc1cc(/C=C/C(=O)CC(=O)/C=C/c2ccc(O)c(OC)c2)ccc1O	Mcl1 Noxa PPI 51.2
CSCc1nc2sc(C(=O)Nc3nc(C)cs3)c(C)c2c(=O)[nH]1	Mcl1 Noxa PPI 79
Nc1ccc(-n2nnnc2-c2ccco2)cc1	p47phox inh 59
COc1ccccc1N1CCN(C(=O)Cn2nc3n(C)c4ccccc4n3c(=O)c2=O)CC1	none
CCCN1CCN(c2nc(-c3cccs3)nc3ccccc23)CC1	Mcl1 Noxa PPI 53
COc1ccc(-c2noc(CCC(=O)NCCCN3CCC(Cc4ccccc4)CC3)n2)cc1	none
COc1ccc(CN=C2NN=C(c3ccc(Cl)cc3)CS2)cc1	Mcl1 Noxa PPI 58
CC(=O)N1CCCN(Cc2cn(-c3ccc(C)cc3)nc2-c2ccc(F)cc2)CC1	Mcl1 Bid PPI 56
COc1ccc(CCNC(=O)CSc2ccc(Br)cc2)cc1OC	none
Cc1ccc(S(=O)(=O)N2CCOCC2)cc1C(=O)c1nccn1C	none
O=C1CCC(=O)N1CN(C(=O)c1ccco1)c1ccc(Cl)c(Cl)c1	none
Cc1cccc2sc(NC(=O)c3cc(S(=O)(=O)N(C)C)ccc3N3CCCC3)nc12	none
Cc1cc(NC(=O)CSc2nnc(NC(=O)C3CC(=O)N(c4ccccc4)C3)s2)no1 (stereo not given)	Mcl1 Bid PPI 51
COc1ccc(N2CCN(Cc3nc4cc(Cl)ccc4c(=O)[nH]3)CC2)cc1	none
CCCc1nc2oc3cc(OC)ccc3c(=O)c2c(=O)n1CCc1ccccc1	Mcl1 Bid PPI 69 (no result: Bim-Mcl-1)
CCN(CC)S(=O)(=O)c1cccc(N=NC2=C(O)CCCC2=O)c1	none
Clc1ccc(C2=NNC(=NCc3ccc4c(c3)OCO4)SC2)cc1	Mcl1 Noxa PPI 62
Cc1nnc(SCc2ccccc2)[nH]c1=O	none
OCCN1CCN(C(=S)NCCc2ccccc2)CC1	none
COc1ccc(NS(=O)(=O)c2ccc(N3CCOCC3)c(NC(=O)c3cccc(F)c3)c2)cc1	p47phox inh 50
CCNc1ccc(Br)cc(C(=O)/C=C/c2ccc3c(c2)OCO3)c1=O	Mcl1 Noxa PPI 94.1
COc1ccc(OC)c(NC(=O)C2CCCC2)c1	none
COc1cccc2sc(N(C)c3ccccc3)nc12	none
